Assay results taken from PubChem BioAssay (Tox21).
Unmarked numbers belong to inactive results. Results filed as inconclusive are left out. A call without a number means that no potency is given here. Calls of active or inactive are those of the source. Unless noted, calls come from the whole dose curve; as a rule, active = well fitted curve in the direction sought with a large enough effect in the repeat runs; inconclusive = weak or mixed curves; inactive = no such curve, though single readings can be large; an effect the other way counts as inactive or inconclusive.

Legend:
[1] = qHTS assay for small molecule agonists of the p53 signaling pathway (AID 651631; calls by dose curve; note: nearly all actives have a fitted effect of over 15% in size; note: potency is the fitted concentration of half-maximal effect)
Outline: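 HCT-116 cells carrying a stable p53 response element–beta-lactamase reporter were plated, rested 5 h at 37 °C, then exposed to compound in DMSO for 16 h at 37 °C; reporter activity was read as FRET substrate fluorescence after 2 h at room temperature.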

[2] = qHTS assay for small molecules that induce genotoxicity in human embryonic kidney cells expressing luciferase-tagged ATAD5 (AID 651632); note: nearly all actives have a fitted effect of over 15% in size
Outline: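 A rise in luciferase signal from ATAD5-tagged HEK293T cells marks genetic stress. Cells were exposed to compounds for 16 hr at 37C, 5% CO2, then luciferase was quantified after a 30 min room-temperature incubation with Amplite.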

[3] = qHTS assay for small molecule agonists of the p53 signaling pathway - cell viability (AID 651633; calls by dose curve; note: nearly all actives have a fitted effect of over 30% in size; note: potency is the fitted concentration of half-maximal effect)
Outline: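 p53RE-bla cells, seeded at 4,000 per well and rested 5 h at 37 C/5% CO2, received compounds in DMSO for 16 h at 37 C. CellTiter-Glo was then added, and luminescence was read after 30 min at room temperature to gauge cytotoxicity.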

[4] = qHTS assay for small molecule disruptors of the mitochondrial membrane potential (AID 720635); note: potency is the fitted concentration of half-maximal effect
Outline: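 HepG2 cells (2,000/well) attached overnight at 37C, then took compound for 1 hr at 37C, 5% CO2. Mito-MPS dye was added for 30 min; fluorescence was read at 490/535 nm (monomers) and 540/590 nm (aggregates).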

[5] = qHTS assay to test for compound auto fluorescence at 590 nm (red) in HepG2 cells (AID 720674)
Outline: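 Intrinsic compound fluorescence in the red window (Ex/Em 540/590 nm) is measured in attached HepG2 cells exposed for 1 hr, DMSO vehicle as baseline, benchmarked to Rose Bengal sodium.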

[6] = qHTS assay to test for compound auto fluorescence at 535 nm (green) in HepG2 cells (AID 720675)
[7] = qHTS assay to test for compound auto fluorescence at 460 nm (blue) in HEK293 cells (AID 720678)
Outline: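 Blue read-out at excitation 405 nm and emission 460 nm follows overnight compound exposure of HEK293 cells at 37C in 5% CO2. Activity is given as auto fluorescence equivalency to triamterene.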

[8] = qHTS assay to test for compound auto fluorescence at 590 nm (red) in HEK293 cells (AID 720679)
Outline: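 Red channel, Ex/Em 540/590nm; signal expressed as equivalency to Rose Bengal sodium. HEK293, 2,000 cells/well, 10% dialyzed FBS; 23 nL compound pinned after 4-5 hr attachment; overnight 37C/5% CO2 before reading.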

[9] = qHTS assay to test for compound auto fluorescence at 535 nm (green) in HEK293 cells (AID 720680)
[10] = qHTS assay to test for compound auto fluorescence at 460 nm (blue) in HEK293 cell free culture (AID 720681)
Outline: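 Test compounds were pinned into cell-free culture medium (DMEM with 10% FBS) and fluorescence was read directly at Ex/Em 405/460 nm. Signals were expressed as fluorescence equivalents of triamterene, with DMSO vehicle as control.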

[11] = qHTS assay to test for compound auto fluorescence at 535 nm (green) in HEK293 cell free culture (AID 720682)
Outline: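 Read-out: 485/535 nm fluorescence intensity, calibrated against fluorescein. Medium only (DMEM + 10% FBS, no cells); test compound or DMSO vehicle added by pintool before plate reading.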

[12] = qHTS assay to test for compound auto fluorescence at 590 nm (red) in HEK293 cell free culture (AID 720683)
Outline: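 Tox21 10K library compounds were pinned into cell-free DMEM with 10% FBS and fluorescence was read at excitation 540 nm. Activity is expressed as Rose Bengal sodium equivalency.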

[13] = qHTS assay to test for compound auto fluorescence at 590 nm (red) in HepG2 cell free culture (AID 720684)
Outline: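 Ex 540 / Em 590 nm read of compound in cell-free MEM (10% FBS). Rose Bengal sodium reference.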

[14] = qHTS assay to test for compound auto fluorescence at 460 nm (blue) in HepG2 cell free culture (AID 720685)
Outline: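 Cell-free plates of MEM plus 10% FBS received 23 nL compound or DMSO vehicle; blue-channel (405/460 nm) intensity scored against triamterene as reference fluorophore.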

[15] = qHTS assay to test for compound auto fluorescence at 535 nm (green) in HepG2 cell free culture (AID 720686)
[16] = qHTS assay to test for compound auto fluorescence at 460 nm (blue) in HepG2 cells (AID 720687)
Outline: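 Cells (2,000/well in MEM with 10% FBS) attached overnight at 37 C, then were exposed to compound or DMSO for 1 hr at 37 C, 5% CO2. Fluorescence read at Ex/Em 405/460 nm, expressed as triamterene-equivalent signal.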

[17] = biological target: Glucocorticoid receptor (Homo sapiens) (UniProt P04150); assay: qHTS assay to identify small molecule agonists of the glucocorticoid receptor (GR) signaling pathway (AID 720691; active = well fitted activation curve with a large enough effect in the signal ratio in the repeat runs, not every such curve was filed as active; the % refers to the signal ratio)
Outline: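 Agonist-mode qHTS in HeLa cells stably expressing a glucocorticoid-response-element beta-lactamase reporter. Fluorescence intensity read with FRET substrate (2 h, room temperature) after 18 h compound treatment at 37 C.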

[18] = biological target: Glucocorticoid receptor (Homo sapiens) (UniProt P04150); assay: qHTS assay to identify small molecule antagonists of the glucocorticoid receptor (GR) signaling pathway (AID 720692; active = well fitted inhibition curve with a large enough effect in the signal ratio in the repeat runs, not every such curve was filed as active; the % refers to the signal ratio)
Outline: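 Inhibition of dexamethasone-driven (5 nM final) beta-lactamase expression was measured in GRE-reporter HeLa cells over 18 h at 37C. Fluorescence was read after 2 h with the B/G FRET substrate at room temperature.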

[19] = qHTS assay for small molecule disruptors of the mitochondrial membrane potential - cell viability (AID 720634; calls by dose curve;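 note: human HepG2 liver cancer cells; series mostly up to about 83 µM; nearly all actives have a fitted effect of over 20% in size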)
Outline: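 Cytotoxicity was quantified from ATP content by CellTiter-Glo luminescence in the same wells as the MMP dye read-out. HepG2 (2,000 cells/well) were plated overnight and exposed to compounds for 1 hr at 37 C.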

[20] = qHTS assay for small molecules that induce genotoxicity in human embryonic kidney cells expressing luciferase-tagged ATAD5 - cell viability (AID 651634; calls by dose curve; note: nearly all actives have a fitted effect of over 25% in size)
Outline: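 Cytotoxicity counter-readout: after 15.5 hr compound treatment at 37C, live-cell protease activity in ATAD5-luciferase HEK293T cells measured by CellTiter-Fluor fluorescence, 30 min development at 37C.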

Glucocorticoid receptor (Homo sapiens), sequence (P04150 whole entry, looked up): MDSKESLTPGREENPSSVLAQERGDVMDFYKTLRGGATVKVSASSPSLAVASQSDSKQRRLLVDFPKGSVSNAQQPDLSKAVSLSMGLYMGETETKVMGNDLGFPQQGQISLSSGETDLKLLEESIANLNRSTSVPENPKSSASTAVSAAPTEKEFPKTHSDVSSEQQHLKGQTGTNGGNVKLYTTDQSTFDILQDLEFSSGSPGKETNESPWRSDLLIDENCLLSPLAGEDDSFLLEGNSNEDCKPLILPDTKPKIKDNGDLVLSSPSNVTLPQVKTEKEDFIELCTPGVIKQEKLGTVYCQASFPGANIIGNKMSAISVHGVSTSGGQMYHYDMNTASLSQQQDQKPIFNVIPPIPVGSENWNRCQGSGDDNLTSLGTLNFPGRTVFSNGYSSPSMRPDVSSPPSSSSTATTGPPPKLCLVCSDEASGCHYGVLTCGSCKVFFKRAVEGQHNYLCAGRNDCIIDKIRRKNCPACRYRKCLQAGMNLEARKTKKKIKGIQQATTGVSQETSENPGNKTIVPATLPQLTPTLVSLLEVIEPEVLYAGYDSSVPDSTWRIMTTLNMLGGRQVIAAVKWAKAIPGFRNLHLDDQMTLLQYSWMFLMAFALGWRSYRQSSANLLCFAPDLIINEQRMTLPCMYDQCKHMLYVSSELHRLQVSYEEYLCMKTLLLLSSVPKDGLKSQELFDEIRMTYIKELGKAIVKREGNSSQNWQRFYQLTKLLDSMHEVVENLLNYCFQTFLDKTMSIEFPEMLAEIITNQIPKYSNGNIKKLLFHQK

Compound | Potency [1] | Potency [2] | Potency [3] | Potency [4] | outcome [5] | outcome [6] | Potency [7] | outcome [8] | outcome [9] | Potency [10] | outcome [11] | outcome [12] | outcome [13] | outcome [14] | outcome [15] | outcome [16] | Potency [17] | Potency [18] | Potency [19] | Potency [20]
COc1ccc(C(=O)Nc2ccccc2)cc1[N+](=O)[O-] | inactive | inactive | inactive | 2.75 µM (active) | inactive | inactive | inactive | inactive | inactive | inactive | inactive | inactive | inactive | inactive | inactive | inactive | inactive | inactive | – | –
CC1(C)CC(=O)CC(C)(C)N1 | inactive | inactive | inactive | inactive | inactive | inactive | inactive | inactive | inactive | inactive | inactive | inactive | inactive | – | inactive | inactive | – | inactive | inactive | –
CC/C=C/CCO | inactive | inactive | inactive | – | inactive | inactive | inactive | inactive | inactive | inactive | inactive | inactive | inactive | inactive | inactive | inactive | inactive | – | inactive | –
CCCCOC(=O)C(C)Oc1ccc(Oc2ccc(C(F)(F)F)cn2)cc1 (centres undefined) | inactive | inactive | inactive | inactive | inactive | inactive | inactive | inactive | inactive | inactive | inactive | inactive | inactive | inactive | inactive | inactive | inactive | – | inactive | –
C=CC(O)CCCCC (centres undefined) | inactive | inactive | inactive | – | – | inactive | inactive | inactive | inactive | inactive | inactive | inactive | inactive | – | inactive | – | – | – | – | inactive
CS(C)=O | inactive | inactive | inactive | – | inactive | inactive | inactive | inactive | inactive | inactive | inactive | inactive | inactive | inactive | inactive | inactive | inactive | – | inactive | –
CC(C)C/C=C(\C=O)c1ccccc1 | inactive | inactive | inactive | – | inactive | inactive | inactive | inactive | inactive | inactive | inactive | inactive | inactive | inactive | inactive | inactive | – | – | – | inactive
O=C(O)c1c2ccccc2cc2ccccc12 | inactive | inactive | inactive | inactive | inactive | inactive | inactive | inactive | inactive | inactive | inactive | inactive | inactive | inactive | inactive | inactive | – | – | inactive | –
CCC(C)CCCC(C)(C)O (centres undefined) | inactive | inactive | inactive | – | inactive | inactive | inactive | inactive | inactive | inactive | inactive | inactive | inactive | inactive | inactive | – | inactive | inactive | inactive | –
CC(=O)c1cccnc1 | inactive | inactive | inactive | inactive | inactive | inactive | – | inactive | inactive | inactive | inactive | inactive | inactive | inactive | inactive | inactive | inactive | inactive | inactive | –
CC1(COc2ccc(CC3SC(=O)NC3=O)cc2)CCCCC1 (centres undefined) | 33.5 µM (active) | inactive | 26.6 µM (active) | 6.68 µM (active) | inactive | inactive | inactive | inactive | inactive | inactive | inactive | inactive | inactive | inactive | inactive | inactive | – | – | – | –
N#CCCCC(C#N)CCC#N (centres undefined) | inactive | inactive | inactive | inactive | – | inactive | inactive | inactive | inactive | inactive | inactive | inactive | inactive | inactive | inactive | inactive | – | – | inactive | –
O=C(OCCOCCOCCOC(=O)c1ccccc1)c1ccccc1 | inactive | inactive | inactive | – | inactive | inactive | inactive | inactive | inactive | inactive | inactive | inactive | inactive | inactive | inactive | inactive | – | inactive | – | inactive
O=C(O)c1ccc2cc(O)ccc2c1 | inactive | inactive | inactive | – | inactive | inactive | inactive | inactive | inactive | inactive | inactive | inactive | inactive | inactive | inactive | inactive | inactive | – | – | inactive
